Assay results published in the supplement of paper PMC7858590.
± gives the standard deviation of the averaged measurements. The full ranking holds about 3,800 compounds; the median of “cell shape (eccentricity) Z-score vs DMSO control” is about 1.1, and the lowest 2% start at about -4.7. For the sample, the lowest values were picked, then their nearest neighbours and some compounds at random.

Test system: human monocyte-derived macrophages (M0)
Assay: cell shape (eccentricity) Z-score vs DMSO control; higher = more elongated, M2-like morphology
Conditions: 20 µM; 24 h; macrophage state: M0 (M-CSF)
Procedure: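 Primary human monocyte-derived macrophages (M-CSF differentiated, pooled from 4 donors, 5000 cells/well in 384-well plates) were treated with each compound at 20 uM for 24 h, then fixed and stained with phalloidin/DAPI and imaged on an Opera Phenix (6 fields, about 1000 cells/well). Cell eccentricity was measured with CellProfiler, and a Z-score (t-test) was computed against 4 DMSO control wells in the same row. Negative values mean round (M1-like) cells and positive values mean elongated (M2-like) cells; the paper's hit cutoffs are Z <= -4 (M1) and Z >= 6 (M2). Scale: negative = round, M1-like.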

| SMILES | cell shape (Z-score) |
| --- | --- |
| CNCC[C@@H](Oc1ccccc1C)c1ccccc1 | 0.617 |
| C[C@H](CCC(=O)NCC(=O)O)[C@H]1CCC2C3C(C[C@H](O)[C@@]21C)[C@@]1(C)CC[C@@H](O)CC1C[C@H]3O (some centres undefined) | 1.5 |
| CCCSc1ccc2[nH]c(NC(=O)OC)nc2c1 | -3.67 |
| CC1(C)C(=O)C=C[C@@]2(C)C1C=C[C@]1(C)C2CC[C@@]2(C)[C@H](c3ccoc3)OC(=O)[C@H]3O[C@]321 (some centres undefined) | 7.92 |
| CCC(C)C(=O)O[C@H]1C[C@H](O)C=C2C=C[C@H](C)[C@H](CC[C@@H](O)C[C@@H](O)CC(=O)O)C21 (some centres undefined) | -0.754 |
| Cc1cc2cc3c(C)cc(=O)oc3c(C)c2o1 | -4.76 |
| COC1CC(O[C@H]2CC[C@]3(C)C4CC[C@@]5(C)C(=O)[C@]4(CC[C@@H]3C2)CC[C@@H]5C2=CC(=O)OC2)OC(C)C1OC1OC(COC2OC(CO)C(O)C(O)C2O)C(O)C(O)C1O (some centres undefined) | 0.241 |
| O=C(O)Cc1nn(Cc2ccc(Br)cc2F)c(=O)c2ccccc12 | -4.79 |
| C[C@@H]1CN(CC(=O)Nc2ccc3c(c2)Cc2cccc(-c4cc(=O)cc(N5CCOCC5)o4)c2S3)C[C@H](C)O1 | 4.22 |
| C[C@@H](C1=C(CCN(C)C)Cc2ccccc21)c1ccccn1 | 1.35 |
| COC(=O)Nc1nc2cc(C(=O)C3CC3)ccc2[nH]1 | -3.64 |
| C=CC(=O)Nc1cccc(Sc2nc(Nc3ccc(N4CCN(C)CC4)cc3)ncc2Cl)c1 | 0.842 |
| N=C(N)Nc1ccc(Cl)cc1 | 0.554 |
| Cc1c(-c2ccnc(Nc3ccc(N4CCNCC4)cc3)n2)sc(=O)n1C | 9.91 |
| CCC1(c2ncc[nH]2)Cc2ccccc2O1 (centres undefined) | 1.92 |
| CC(C)c1ccc(Cn2ccc3c4c(N)nc(NC5CC5)nc4ccc32)cc1 | -4.69 |
| CCNC(=O)[C@@H]1CCCN1C(=O)[C@H](CCCNC(=N)N)NC(=O)[C@H](CC(C)C)NC(=O)[C@@H](COC(C)(C)C)NC(=O)[C@H](Cc1ccc(O)cc1)NC(=O)[C@H](CO)NC(=O)[C@H](Cc1c[nH]c2ccccc12)NC(=O)[C@H](Cc1cnc[nH]1)NC(=O)C1CCC(=O)N1 (some centres undefined) | -0.749 |
| CN(C)CCCSC(=N)N | 0.27 |
| C=C1C(=O)OC2CC3(C)CCC=C(CO)C3CC12 (centres undefined) | -3.71 |
| CC(=O)O[C@H]1C[C@@H](OC(C)=O)C(C)(C)C2C[C@@H](OC(C)=O)[C@]3(C)C(CC[C@@]4(C)[C@H](c5ccoc5)OC(=O)[C@H]5O[C@]543)[C@]21C (some centres undefined) | -2.55 |
| Cc1cc(C)c(CNC(=O)c2cc(-c3ccc(N4CCNCC4)nc3)cc3c2cnn3C(C)C)c(=O)[nH]1 | 3.48 |
| COC(=O)C(CCCNC(=N)N)NC(=O)CCCc1c(-c2ccccc2)[nH]c2c(F)cc(F)cc12 (centres undefined) | 6.11 |

| SMILES | cell shape (Z-score) |
| --- | --- |
| CC/C(=C(/CC)c1ccc(O)cc1)c1ccc(O)cc1 | 1.77 |
| CC(C)CC1NC(=O)C(C)NC1=O (centres undefined) | -5.83 |
| COC1=CC(=O)CC(C)C12Oc1cc(OC)cc(O)c1C2=O (centres undefined) | 1.27 |
| Cc1ccc(/C(=C\CN2CCCC2)c2ccccn2)cc1 | 1.6 |
| CC(=O)OCC(=O)[C@H]1CCC2C3CC=C4C[C@@H](O)CC[C@]4(C)C3CC[C@@]21C (some centres undefined) | 3.17 |
| O=C(Cc1ccc(O)cc1)OC1[C@@H](O)[C@@H](O)C(OC(=O)Cc2ccc(O)cc2)[C@H](O)[C@@H]1O (some centres undefined) | 2.31 |
| OC(CN1CCNCC1)Cn1c2ccc(Br)cc2c2cc(Br)ccc21 (centres undefined) | -4.09 |
| Cc1cc2nc3c(=O)[nH]c(=O)nc-3n(C)c2cc1C=O | -7.12 |
| CNCCC(Oc1ccc(C(F)(F)F)cc1)c1ccccc1 (centres undefined) | -4.88 |
| COCCCOc1ccnc(CS(=O)c2nc3ccccc3[nH]2)c1C (centres undefined) | -6.29 |
| OCC(O)CN1CCN(c2ccccc2)CC1 (centres undefined) | 2.29 |
| CCCCCC1C(=O)O/C(=C\C(=O)O)C1=O (centres undefined) | -1.15 |
| CCN1C(=CC=Cc2ccc3ccccc3[n+]2CC)C=Cc2ccccc21 | -7.46 |
| COc1cc2c(c(OC)c1OC)-c1cc3c(cc1C[C@H]1C(=O)OC[C@@H]1C2)OCO3 | 0.816 |
| CCOc1ccc(Cc2cc([C@@H]3O[C@H](CO)[C@@H](O)[C@H](O)[C@H]3O)ccc2Cl)cc1 | -0.0179 |
| O=C(/C=C/c1ccc(O)cc1)CC(=O)/C=C/c1ccc(O)cc1 | -1.34 |
| COc1ccc(NC(=O)c2ccc(-c3ccc(-c4noc(C)n4)cc3C)cc2)cc1N1CCN(C)CC1 | -0.626 |
| CC1(C)C(=O)C=C[C@@]2(C)C1CC(=O)[C@]1(C)C2CC[C@@]2(C)[C@H](c3ccoc3)OC(=O)[C@H]3O[C@]321 (some centres undefined) | -1.42 |
| CC1OC(O[C@H]2[C@@H](O)C[C@@]3(C)C(CC[C@]4(C)C3CC=C3[C@@H]5CC(C)(C)CC[C@]5(C(=O)OC5OC(C)C(OC6OCC(OC7OCC(O)C(OC8OCC(O)C(O)C8O)C7O)C(O)C6O)C(O)C5O)CC[C@]34C)[C@]2(C)CO)C(O)C(OC2OC(CO)C(O)C(O)C2O)C1O (some centres undefined) | 0.13 |
| CC1(C)CC[C@]2(C(=O)O[C@@H]3O[C@H](CO)[C@@H](O)[C@H](O)[C@H]3O)CC[C@]3(C)C(=CCC4[C@@]5(C)C[C@@H](O)[C@H](O)[C@@](C)(CO)C5[C@H](O)C[C@]43C)C2C1 (some centres undefined) | 4.82 ± 3.7 |
| COc1cc2c(c(O)c1OC)C(=O)CC(c1ccc(O)cc1)O2 (centres undefined) | 0.892 |
| O=C(CCCc1ccc(-c2ccccc2F)cc1)Nc1ccc(O)cc1 | -4.74 |

| SMILES | cell shape (Z-score) |
| --- | --- |
| C[C@@H]1O[C@@H](O[C@H]2[C@H](OC(=O)[C@]34CCC(C)(C)C[C@H]3C3=CCC5[C@@]6(C)C[C@H](O)[C@H](O[C@@H]7O[C@H](CO)[C@@H](O)[C@H](O)[C@H]7O)[C@@](C)(CO)C6[C@H](O)C[C@@]5(C)[C@]3(C)CC4)OC[C@H](O)[C@@H]2O)[C@H](O)[C@H](O)[C@H]1O[C@@H]1OC[C@@H](O)[C@H](O[C@@H]2OC[C@](O)(CO)[C@H]2O)[C@H]1O (some centres undefined) | -6.49 |
| CC1=C(CO)C(=O)OC([C@@H](C)[C@H]2CCC3C4CC=C5C[C@@H](O[C@@H]6O[C@H](CO)[C@@H](O)[C@H](O)[C@H]6O)C[C@H](O)[C@]5(C)C4CC[C@@]32C)C1 (some centres undefined) | 1.5 |
| C=C1C(=O)O[C@@H]2[C@H]3C(=C)[C@@H](O[C@@H]4O[C@H](CO)[C@@H](O)[C@H](O)[C@H]4O)C[C@H]3C(=C)C[C@@H](O)[C@@H]12 | 2.36 |
| OCCOCCN1CCN(C2=Nc3ccccc3Sc3ccccc32)CC1 | 2.19 |
| CC1(C)C2CC[C@]3(C)C(C(=O)C=C4[C@H]5C[C@@](C)(C(=O)O)CC[C@]5(C)CC[C@]43C)[C@@]2(C)CC[C@@H]1O (some centres undefined) | 0.344 |
| CCCCCCCNS(=O)(=O)c1cccc2c(Cl)cccc12 | 0.986 |
| CC1OC(OC2C(O[C@H]3OC[C@](O)(CO)[C@H]3O)COC(O[C@@H]3[C@@H](O)[C@@H](O)[C@H](OC4C(OC(=O)[C@]56CCC(C)(C)CC5C5=CCC7[C@@]8(C)C[C@H](O)[C@H](OC9OC(CO)C(O)C(O)C9O)[C@@](C)(CO)C8[C@H](O)C[C@@]7(C)[C@]5(C)CC6)OCC(O)C4O)O[C@H]3C)C2O)C(O)C(O)C1O (some centres undefined) | -5.84 |
| CCOc1cc(/C=C(/C#N)C(N)=O)cc(CSc2ccccc2)c1O | 2.62 |
| C=C1C(=O)O[C@@H]2[C@H]3C(CO)=CC(=O)C3=C(C)C[C@H](OC(=O)Cc3ccc(O)cc3)[C@@H]12 | -6.23 |
| CC(=O)OCC(=O)[C@@]1(O)CCC2C3CCC4=CC(=O)CC[C@]4(C)C3C(=O)C[C@@]21C (some centres undefined) | -0.245 |
| CC1(C)CC[C@]2(C(=O)O[C@@H]3O[C@H](CO)[C@@H](O)[C@H](O)[C@H]3O)CC[C@]3(C)C(=CCC4[C@@]5(C)C[C@H](O)[C@H](O[C@@H]6O[C@H](C(=O)O)[C@@H](O)[C@H](O)[C@H]6O)[C@@](C)(CO)C5CC[C@]43C)C2C1 (some centres undefined) | 0.273 |
| COC(=O)[C@@H]1[C@H]2C[C@H]3c4[nH]c5ccccc5c4CCN3C[C@@H]2CC[C@@H]1O | -0.402 |
| CC(=O)N[C@H]1[C@H](O[C@H]2CC[C@@]3(C)C(CC[C@]4(C)C3CC=C3[C@@H]5CC(C)(C)CC[C@]5(C(=O)OC5OCC(O)C(O)C5O)C(O)C[C@]34C)C2(C)C)O[C@H](COC2OCC(O)C(OC3OCC(O)C(O)C3O)C2O)[C@@H](O[C@@H]2O[C@@H](C)[C@H](O)[C@@H](O)[C@H]2O[C@@H]2O[C@@H](C)[C@H](O)[C@@H](O)[C@H]2O)[C@@H]1O (some centres undefined) | -2.27 ± 4.4 |
| Cc1ccc2ccc3ccc(C)nc3c2n1 | 3.48 |
| COC1=C(N)C(=O)c2nc(-c3nc(C(=O)O)c(C)c(-c4ccc(OC)c(OC)c4O)c3N)ccc2C1=O | 0.0737 |
| CC(C)Cn1cnc2c(N)nc3ccccc3c21 | 3.03 |
| CC1OC(O[C@H]2[C@@H](O)C[C@@]3(C)C([C@H](O)C[C@]4(C)C3CC=C3[C@@H]5CC(C)(C)CC[C@]5(C(=O)OC5OC(C)C(OC6OCC(OC7OCC(O)C(OC8OCC(O)C(O)C8O)C7O)C(O)C6O)C(O)C5O)CC[C@]34C)[C@]2(C)CO)C(O)C(OC2OC(CO)C(O)C(O)C2O)C1O (some centres undefined) | 0.543 |
| C[C@@H]1O[C@@H](O[C@@H]2[C@@H](O)[C@H](O[C@@H]3[C@@H](O)[C@@H](O)[C@H](O[C@H]4[C@H](OC(=O)[C@]56CCC(C)(C)C[C@H]5C5=CCC7[C@@]8(C)C[C@H](O)[C@H](O[C@@H]9O[C@H](C(=O)O)[C@@H](O)[C@H](O)[C@H]9O)[C@@](C)(CO)C8[C@H](O)C[C@@]7(C)[C@]5(C)C[C@H]6O)O[C@@H](CO)[C@@H]4O)O[C@H]3C)OC[C@H]2O)[C@H](O)[C@H](O)[C@H]1O (some centres undefined) | -6.05 |
| O=Cc1ccccc1O[C@@H]1O[C@H](CO)[C@H](O)[C@@H](O)[C@H]1O | -0.838 |
| O=C(O)CCCc1ccccc1 | 0.59 |
